# Data published in PubChem BioAssay AID588591 (National Center for Advancing Translational Sciences (NCATS), 2011).
# Where “and” joins values, the source holds several entries; their conditions need not be identical. Equal values may be shown once. About 4,700 (1.2%) of roughly 390,000 compounds were called active. Another 4% or so got no clear call; they are omitted. Calls follow the shape of the dose curve; as a rule, active = well fitted inhibition curve with a large enough effect; inconclusive = small, poorly fitted or top-dose-only effect, or another doubt; inactive = no such curve, though single readings can be large or run the other way. This excerpt belongs to a sample that is enriched for actives.
# Target: DNA polymerase eta (Homo sapiens) (UniProt Q9Y253)
# Sequence (Q9Y253 whole entry, looked up): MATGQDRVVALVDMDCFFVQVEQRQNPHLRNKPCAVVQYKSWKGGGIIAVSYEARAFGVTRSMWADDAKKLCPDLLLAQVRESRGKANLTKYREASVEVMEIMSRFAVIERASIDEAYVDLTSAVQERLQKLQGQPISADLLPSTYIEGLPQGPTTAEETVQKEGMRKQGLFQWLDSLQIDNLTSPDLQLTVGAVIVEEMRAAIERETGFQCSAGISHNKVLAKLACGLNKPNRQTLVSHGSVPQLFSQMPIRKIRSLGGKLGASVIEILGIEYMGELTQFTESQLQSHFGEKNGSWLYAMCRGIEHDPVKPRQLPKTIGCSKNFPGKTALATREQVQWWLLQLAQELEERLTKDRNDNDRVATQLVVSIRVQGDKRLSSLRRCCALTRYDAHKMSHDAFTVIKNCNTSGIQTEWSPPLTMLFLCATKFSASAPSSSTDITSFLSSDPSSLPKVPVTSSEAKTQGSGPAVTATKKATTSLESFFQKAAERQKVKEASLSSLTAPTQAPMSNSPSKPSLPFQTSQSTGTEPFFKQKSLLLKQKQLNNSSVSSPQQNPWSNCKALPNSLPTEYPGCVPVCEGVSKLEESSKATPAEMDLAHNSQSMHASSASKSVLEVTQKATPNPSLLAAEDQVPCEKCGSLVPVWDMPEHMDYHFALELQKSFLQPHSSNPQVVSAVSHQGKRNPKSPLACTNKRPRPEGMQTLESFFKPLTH
# Assay: qHTS for Inhibitors of Polymerase Eta
# Conditions: recombinant Pol eta, fluorescent DNA replication assay; series mostly up to 114 µM; activity change, negative = inhibition: at the top concentration
# Method in brief: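 Fluorescent replication assay: 50 nM final substrate added after a 15 min room-temperature compound preincubation with 10 nM enzyme. Signal taken at 0 min and again at 10 min.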
# % is scaled to controls: 0 for no effect and ±100 for the full control effect; potency is read from the fitted curve at half-maximal effect.
SMILES,"activity change, negative = inhibition",Potency
CCOc1ccc(CCNC(=O)CN(c2ccc(C)cc2)S(=O)(=O)N(C)C)cc1OCC,-20.3% (inactive),
O=C(c1ccc2c(c1)N(Cc1ccc(Cl)cc1)C(=O)c1ccccc1S2(=O)=O)N1CCCCC1,-19.6% (inactive),
Cc1ccc2onc(CC(=O)N3CCN(c4ccc(Cl)cc4)CC3)c2c1,-15.9% (inactive),
Cc1nc2c(c(C)nn2-c2ccccc2)c(C)c1CCC(=O)NCCc1ccc(Cl)cc1,-13.9% (inactive),
CCOc1cc(C2c3c(-c4ccc(Br)cc4)n[nH]c3C(=O)N2c2ccc(Cl)cc2)ccc1O (stereo not drawn),-27.5% (inactive),
CC(=O)c1sc2nc(SCC(=O)N3CCCCC3)[nH]c(=O)c2c1C,,10 µM (active)
CCc1ccc2oc(-c3ccc(NC(=O)c4cc5ccccc5o4)cc3)nc2c1,-4.85% (inactive),
Cc1ccc(-c2nnc(Nc3cccc(Br)c3)c3ccccc23)cc1S(=O)(=O)NCC1CCCO1 (stereo not drawn),-4.88% (inactive),
O=C1/C(=C/c2cccs2)SC(=S)N1C1CCS(=O)(=O)C1 (stereo not drawn),-23.4% (inactive),
COc1ccc2oc(=O)c(-c3cn4c(n3)sc3cc(OC)ccc34)cc2c1,-9.11% (inactive),
Cc1ccc(S(=O)(=O)c2nc(-c3cccs3)oc2N2CCCCC2)cc1,-5.32% (inactive),
CCOC(=O)c1c(N)n(-c2cccc(C)c2C)c2nc3ccccc3nc12,-6.46% (inactive),
CCc1nnc(NC(=O)CCC(=O)NCc2ccccc2OC)s1,-7.14% (inactive),
CCOc1ccccc1NC(=O)Cc1cccs1,,44.7 µM (active)
CN=C1S/C(=C\c2c(OC)cc(OC)cc2OC)C(=O)N1C,-14% (inactive),
COCCNC(=O)CSc1c(C)cnc2c1c(=O)n(C)c(=O)n2C,-26.6% (inactive),
COc1ccc(NC(=O)CCc2nnc3n(CC(C)C)c(=O)c4ccccc4n23)cc1OC,-8.67% (inactive),
O=C(Nc1cc(Cl)cc(Cl)c1)c1ccc2c(c1)N(Cc1cccc(Cl)c1)C(=O)c1ccccc1S2=O (stereo not drawn),-22.9% (inactive),
CC(C)c1ccc2c(c1)c(SC(C)(C)C)c(CC(C)(C)C(=O)O)n2Cc1ccc(Cl)cc1,,35.5 µM (active) and 25.1 µM (active)
Cc1ccccc1NC(=O)Cn1cc(C(=O)c2cccs2)c2ccccc21,-17.3% (inactive),
Cc1cccc(Nc2nc(C)nc(N)c2S(=O)(=O)c2ccccc2)c1,-6.89% (inactive),
CCc1cc(C(=O)Nc2nnc(C3CC3)s2)sc1C,,50.1 µM (active)

SMILES,"activity change, negative = inhibition",Potency
Cc1ccc(NC(=O)c2cc3cc(C)ccc3n2C)cc1,-10.6% (inactive),
Cc1ccc2oc3c(c(=O)c2c1)C(c1ccc([N+](=O)[O-])cc1)N(CCCN1CCOCC1)C3=O (stereo not drawn),-9.44% (inactive),
CCCc1cc(-c2n[nH]c(=S)n2CC)c2ccccc2n1,-3.34% (inactive),
O=C(NCC12CC3CC(CC(C3)C1)C2)c1cc2nc(-c3ccccc3)cc(C(F)(F)F)n2n1,0.579% (inactive),
CCOC(=O)c1ccc(NC(=O)C2CCN(S(=O)(=O)c3ccc4c(c3)CCCC(=O)N4)CC2)cc1,-18.7% (inactive),
Cc1ccc(-n2c(=O)c3cccnc3n2CC(=O)Nc2ccccc2C(F)(F)F)cc1C,-2.51% (inactive),
CCCS(=O)(=O)c1ncc(Cl)c(C(=O)Nc2scc(-c3ccccc3)c2C(=O)OCC)n1,-15.6% (inactive),
Cc1ccc(-c2nn(-c3ccccc3)cc2/C=C2\SC(=S)N(CCCCCC(=O)O)C2=O)o1,,44.7 µM (active)
COc1cccc(NC(=O)CSc2cc(=O)n(C)c3ccc(Cl)cc23)c1,-11.1% (inactive),
O=C(O)C1CCN(c2ccc([N+](=O)[O-])cc2[N+](=O)[O-])CC1,,25.1 µM (active)
COc1ccc(CNC(=O)CCC(=O)Nc2nnc(C(C)C)s2)cc1,-6.93% (inactive),
CN(CCOc1ccccc1)Cc1nc2cc(Cl)ccc2c(=O)[nH]1,-11.3% (inactive),
Cc1nn(-c2nc(-c3ccccc3)cc(C(F)(F)F)n2)c(C)c1Cl,-26.9% (inactive),
CCOC(=O)c1ccc(NC(=O)CCn2cnnn2)cc1,-12% (inactive),
CCCOc1cccc(C(=O)Nc2cccc(NC(=O)c3ccc(C(C)(C)C)cc3)c2)c1,-20.1% (inactive),
CC1CN(C(=O)N2CCC(C(=O)NCc3cccs3)CC2)c2ccccc2O1 (stereo not drawn),-18.7% (inactive),
Cc1ccc(Cl)cc1NC(=O)COC(=O)C1CCCCC1,-12.7% (inactive),
CCOc1ccc(NC(=O)Cn2c(C)ccc(C#N)c2=O)cc1,-5.41% (inactive),
Cc1c(C)n(Cc2ccc(Cl)cc2)c2ccc(C(=O)N3CCN(c4ccccc4F)CC3)cc12,0.854% (inactive),
Cc1cccc(NC(=O)C2CCN(C(=O)NC3CCCCC3)CC2)c1,-5.25% (inactive),
CCc1cccc(NC(=O)CSc2nccn2C)c1,-13.5% (inactive),
Clc1ccccc1CSc1nncn2c1cc1occc12,-0.969% (inactive),

SMILES,"activity change, negative = inhibition",Potency
Fc1ccccc1Oc1ncnc2c1oc1ccccc12,-14.1% (inactive),
Cc1ccccc1-c1nc2cc(NC(=O)c3cccc(OCCC(C)C)c3)ccc2o1,-14.7% (inactive),
Cc1ccc(N(CC(=O)NCc2ccc(Cl)cc2)S(=O)(=O)N(C)C)cc1,-9.02% (inactive),
O=C(CCSCc1cccc(F)c1)NCc1ccccc1,11.9% (inactive),
COc1ccc(Cl)cc1NC(=O)CCS(=O)(=O)c1ccc(Br)cc1,,20 µM (active)
CN(Cc1ccccc1)C(=O)c1cn(C)c2ccc(S(=O)(=O)N3CCCCC3)cc2c1=O,-6.85% (inactive),
CN(CCOc1ccccc1)C(=O)c1cc(-c2ccco2)nc2ccccc12,,25.1 µM (active)
Cc1cc(C(=O)N/N=C/c2ccc(O)c([N+](=O)[O-])c2)c(C)n1-c1ccc(F)cc1,,8.91 µM (active)
Cc1cc(-c2n[nH]c(=S)n2-c2ccc(C)c(C)c2)no1,-12.4% (inactive),
COc1ccc(NC(=O)CSc2nc3ccccc3[nH]2)cc1,-14.9% (inactive),
O=C1NN(c2ccccc2)C(=O)/C1=C/c1ccc(-c2cccc(C(=O)O)c2)o1,,20 µM (active)
N#Cc1ccc(-c2cccs2)nc1SCc1ccc(Br)cc1,-21.6% (inactive),
COc1ccc(Cl)cc1NC(=O)CSc1nc2ccccc2c2nc(-c3ccccc3)nn12,-14.6% (inactive),
CC(C)(C)n1c(=O)[nH]c2c(c1=O)CCC2,-3.5% (inactive),
CN(C(=O)CSc1nc2ccccc2n1Cc1ccccc1C#N)c1ccccc1,-5.18% (inactive),
CCc1nc2cccnc2n1-c1ccc(C(=O)O)cc1,,20 µM (active)
Cc1cc(C(=O)Nc2cccc(C(F)(F)F)c2)c2c(C)nn(-c3cccc(F)c3)c2n1,-21.6% (inactive),
CCCNC(=O)C1CCN(c2nc3ccc(C)cc3[nH]2)CC1,-9.68% (inactive),
NC(=O)[C@H]1CC2(CC(c3cccc(NC(=O)[C@H]4CCC(=O)N4)c3)=NO2)CN1C(=O)c1ccccc1C(=O)c1ccccc1 (stereo partly drawn),9.03% (inactive),
COc1ccc(CN2C(=O)C(NC(=O)c3cccc(C)c3)(C(F)(F)F)N=C2c2ccccc2)cc1 (stereo not drawn),-19.9% (inactive),
CCSc1ncnc2c(C#N)c3n(c12)CCCCC3,1.77% (inactive),
O=C(O)c1ccc(NN=CC2=C(N3CCOCC3)/C(=C/c3ccccc3)CC2)cc1,,39.8 µM (active)

SMILES,"activity change, negative = inhibition",Potency
COCCCNC(=O)c1c(NC(=O)c2cc(=O)c3cc(C)c(C)cc3o2)sc2c1CCCC2,8.47% (inactive),
CCOc1ccc(-n2nc3ccc(NC(=O)c4ccc(OC)c(Cl)c4)cc3n2)cc1,-1.51% (inactive),
Cc1ccc(C)c(N2CCN(CCCNC(=O)Nc3ccc(Cl)cc3)CC2)c1,-17.8% (inactive),
COCCNC(=S)Nc1cc(S(=O)(=O)N2CCOCC2)ccc1N1CCCCC1,-3.75% (inactive),
COc1ccc(C)cc1Nc1nc2ccccc2c2nnc(C)n12,-6.98% (inactive),
CC(=O)c1ccc(NC(=O)c2nc(-c3ccc(C)cc3)n3c2CCCCC3)cc1,-12.9% (inactive),
N#Cc1ccc(/C=C2\CCn3c2nc2cc(C(=O)O)ccc2c3=O)cc1,-14.4% (inactive),
CC(=O)c1ccc(NC(=O)CCc2nnc3ccc(NCc4ccco4)nn23)cc1,-3.8% (inactive),
Cc1ccccc1N1CC(C(=O)Nc2nnc(SCCC3OCCO3)s2)CC1=O (stereo not drawn),,20 µM (active)
NC(CSC(c1ccccc1)(c1ccccc1)c1ccc(-c2ccccc2)cc1)C(=O)O (stereo not drawn),,25.1 µM (active)
O=C(NCc1ccccc1)C1=C[C@@H](c2ccccc2)C[C@@H](OCCCCO)O1,-19.4% (inactive),
Cc1ccc(S(=O)(=O)N2CCCC2C(=O)OCc2nc3sc(C)c(C)c3c(=O)[nH]2)cc1 (stereo not drawn),-8.42% (inactive),
O=C(COc1ccccc1F)OCc1cc(=O)n2nc(C3CCCCC3)sc2n1,-18% (inactive),
COc1c(Cl)cc(C(=O)N(Cc2ccccc2F)C2CCS(=O)(=O)C2)cc1Cl (stereo not drawn),-6.43% (inactive),
O=c1n(Cc2cccc(C(F)(F)F)c2)c2ccccc2c2nc(-c3ccccc3)nn12,-12.8% (inactive),
CCOc1ccccc1NC(=O)CCn1cnnn1,-19.3% (inactive),
COc1cccc(Cn2c(CNS(=O)(=O)c3ccc(Cl)s3)nc3cccnc32)c1,-21.5% (inactive),
CCN(CC)Cc1nc2sc(C)c(C)c2c(=O)[nH]1,-11.4% (inactive),
COc1ccc(NC(=O)/C(C#N)=C\c2cc(OC)c(OCc3ccc(C(=O)O)cc3)cc2Br)cc1,,50.1 µM (active)
O=C(CN1CCN(c2ncc(C(F)(F)F)cc2Cl)CC1)Nc1ccc2c(c1)OCO2,-22.3% (inactive),
COc1ccc(-c2cc3ccc(OCc4nn[nH]n4)cc3oc2=O)cc1,,17.8 µM (active)
Cc1ccc(N2CC(NC(=O)Cc3cccs3)CC2=O)cc1 (stereo not drawn),-13.2% (inactive),

SMILES,"activity change, negative = inhibition",Potency
Cc1ccc(-n2ncc3c(NCCCn4ccnc4)ncnc32)cc1Cl,-18.1% (inactive),
CCCCCn1c(CCCNC(=O)c2ccccc2OC)nc2ccccc21,-9.44% (inactive),
Cc1ccccc1Nc1nn2c(=O)c3ccc(C(=O)NCCc4ccc(Cl)cc4)cc3nc2s1,3.84% (inactive),
O=C(COC(=O)CCC(=O)c1cccs1)NCc1ccco1,,7.08 µM (active)
CCC(=O)N1CCc2cc(CNS(=O)(=O)c3ccc(Br)s3)ccc21,-3.15% (inactive),
CCOc1ccccc1C(=O)Nc1ccc2c(c1)N(C)C(=O)c1ccccc1S2,-13.7% (inactive),
CCc1ccccc1OCC(=O)Nc1nnc(C2CC2)s1,-4.3% (inactive),
CC(/C=C/C1(O)C(C)CC(=O)CC1(C)C)OC1OC(CO)C(O)C(O)C1O (stereo not drawn),,31.6 µM (active)
CCC(=O)N1CCc2cc(S(=O)(=O)NCCC(=O)Nc3cccc(C)c3C)ccc21,-11% (inactive),
Cc1ccc(/C=C/C(=O)Nc2ccc([N+](=O)[O-])c(NC(=O)/C=C/c3ccc(C)o3)c2)o1,,8.91 µM (active)
CC(C)CC(=O)NCC(c1ccc2c(c1)OCO2)N1CCN(c2ccc(F)cc2)CC1 (stereo not drawn),-22.4% (inactive),
C/C(=N\Nc1cccc(C(=O)O)c1)c1ccc2c(c1)Nc1ccccc1S2,,20 µM (active)
CCOc1ccc(Nc2oc(/C=C/c3ccc(F)cc3)nc2C#N)cc1,-9.97% (inactive),
C1=C(N2CCOCC2)/C(=C/c2nc3ccccc3[nH]2)CC1,,20 µM (active)
CCOc1ccc(NC(=O)C(C)N2C(=O)c3ccccc3C2=O)cc1 (stereo not drawn),-1.82% (inactive),
Fc1ccc(CSc2nc(NCc3ccccc3)c3ccccc3n2)cc1,-8.11% (inactive),
Cc1c(Cl)cnc(NC(=O)COC(=O)c2ccc(S(=O)(=O)NCc3ccco3)cc2)c1Cl,-20.6% (inactive),
N#Cc1ccc(OCC(=O)Nc2nc(-c3ccccn3)cs2)cc1,,22.4 µM (active)
CCCCn1c(=N)c(S(=O)(=O)c2ccccc2)cc2c(=O)n3cccc(C)c3nc21,-22.5% (inactive),
Cc1cccc(-n2ncc(C(=O)N3CCc4ccccc4C3)c2C2CCN(C(=O)OC(C)(C)C)CC2)c1,-14.8% (inactive),
